A549 tox = A549 cytotoxicity, counter-screen for Nrf2 inhibitors; A549 ARE-Fluc cells, CellTiter-Fluor viability, 18-24 h; Potency, µM (highest dose often 46 µM), inactives show at the top dose activity change, negative = cytotoxicity, hits mostly inhibitors; hit rate 0.16% among 390,000; AID 504648; also: % is scaled to controls: 0 for no effect and ±100 for the full control effect
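A549 ARE-Fluc cells in 5% FBS OPTI-MEM, 5000 cells/well, rested 2 h then exposed to compounds in concentration-response for 18-24 h at 37 °C. Viability by CellTiter-Fluor fluorescence (Ex 405/Em 525) after 30 min; luciferase luminescence (BugLite, 15 min, RT) read afterwards.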
HepG2 viability = kills HepG2 cells in TGF-b inhibitor counter-screen. HepG2 CAGA-GFP viability, ATP luminescence, 18 h. Potency, µM (titrated, usually from 46.1 µM), without a hit: at the top dose activity change, negative = cytotoxicity, actives largely listed as cytotoxic. hit rate 0.76% among 410,000. AID 588856
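HepG2 CAGA-GFP cells (1000/well, DMEM with 1% FBS) received compound, then TGF-beta at 500 pg/mL final, and were incubated 18 hours at 37 degrees C. Viability was read by CellTiter-Glo luminescence. Media-only wells were set as complete cell-killing and DMSO as no toxicity.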
Nrf2 block = Nrf2 pathway inhibition. A549 ARE-Fluc reporter, luciferase luminescence, 18-24 h. Potency, µM (titrated, usually from 46 µM), inactives show top-dose activity change, negative = inhibition, actives largely listed as inhibitors. hit rate 2.1% among 360,000; also: % is scaled to controls: 0 for no effect and ±100 for the full control effect; nearly all actives have a fitted effect of over 60% in size
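A549 ARE_Fluc cells (5000/well, 5% FBS OPTI-MEM) pre-incubated 2 h, then treated with compounds 18-24 h at 37C/5% CO2 in concentration-response. CellTiter-Fluor viability read first; BugLite luciferase luminescence after 15 min at room temperature gives Nrf2 activity.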
TGFb SMAD3 inh = inhibitors of TGF-b signaling; HepG2 CAGA-GFP TGF-b/SMAD3 reporter, GFP fluorescence, 18 h; TGF-beta stimulated, 500 pg/mL final; Potency, µM (titrated, usually from 46.1 µM), for inactives: at the highest dose activity, negative = inhibition, most hits filed as inhibitors; hit rate 1.2% among 410,000; also: % is scaled to controls: 0 for no effect and ±100 for the full control effect; nearly all actives have a fitted effect of over 65% in size
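HEPG2 CAGA-GFP, 1000 cells/well; 2 h settle, 37 C; cpd via pin tool; TGF-b 500 pg/mL final; 18 h, 37 C; GFP imaging ex488/em500-530; %Activity normalised to -TGF-b and +DMSO controls; CRC fit, curve class.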
Nrf2 activator = activators of Nrf2 (ARE) signaling; Potency, µM (titrated, usually from 46.1 µM), for the others: top-dose activation, hits mostly activators; AREc32 ARE-luciferase reporter (MCF7-derived line), luminescence, 24 h; AID 624171; hit rate 0.31% among 410,000; also: % of control where 0% means no effect; nearly all actives have a fitted effect of over 65% in size
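AREc32_Fluc, 1000 cells/well, OPTI-MEM + 5% FBS, o/n 37 deg C 5% CO2; 23 nL cpd by pin tool, 24 hr; Steady-Glo 30 min RT, luminescence.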
Starred values were filed as active, the others as inactive; ? = inconclusive; / = no result given; [ ] = another dose, or the depositor's remark. A selection: hits, their analogues and other compounds. The true share with any hit is near 3.6%. Calls follow the shape of the dose curve; as a rule, active = well fitted curve in the direction sought with a large enough effect; inconclusive = small, poorly fitted or top-dose-only effect, or another doubt; inactive = no such curve, though single readings can be large; an effect the other way counts as inactive or inconclusive. Potency is read from the fitted curve at half-maximal effect.

SMILES | A549 tox | HepG2 viability | Nrf2 block | TGFb SMAD3 inh | Nrf2 activator
COc1cccc(-c2cnc3c(NC=O)cc(-c4ccoc4)cn23)c1 | / | -1% | / | ? | 20%
CC1=C(C)/C(=N\OS(=O)(=O)c2ccc(C)cc2)C=CC1=O | -11% | 4µM* | 3% | 2.8µM* | ?
O=C(Nc1ccncc1)c1cc2ccccc2cc1O | -6% | -14% | ? | 13µM* | 11%
CC(C)CN(CC(C)C)CC(O)Cn1cc(/C=C/C(=O)c2ccccc2)c2ccccc21 (stereo unspecified) | -14% | -38% | 14% | -12% | 0%
CCC(O)CNC(=O)NC(=C(Cl)Cl)c1ccc(C)c(F)c1 (stereo unspecified) | -14% | -9% | 18µM* | -13% | ?
CCN1CCN(c2ccc(Cl)cc2NC(=O)c2ccc(-n3nc(C)cc3C)cc2)CC1 | ? | 22µM* | ? | -6% | 1%
O=C(NNC1=C(C(=O)C(F)(F)F)CCC1)c1ccc(Br)cc1 | -22% | 10µM* | ? | 16µM* | 4%
CN1C(=O)c2ccccc2Sc2ccc(NC(=O)Nc3ccccc3F)cc21 | -8% | -28% | 21µM* | -9% | 1%
Fc1ccc(CNc2nc(-c3ccccc3)cc(C(F)(F)F)n2)cc1 | -8% | -36% | 13%[9.27 µM] | -14% | 1%
O=C(CC(c1ccccc1)c1cc(Br)ccc1O)NCCN1CCOCC1 (stereo unspecified) | 8% | -13% | -12% | -1% | 0%
COC(=O)c1nc(NC(=O)c2ccccc2Cl)n[nH]1 | -2% | 6% | 26µM* | -15% | -1%
O=C(Nc1ccc2c(c1)CCC2)c1cccc(OC(F)F)c1 | 0% | 83% | ? | 40% | 9%
COc1ccc(C(=O)N2CCC(c3nc4ccccc4s3)CC2)cc1Cl | -9% | -31% | ? | 8.9µM* | 5%
Nc1c(Cl)cnn(-c2ccccc2)c1=O | 6% | 52% | 3% | 0% | 2%
O=C(NC1CCCC1)c1sc(=S)n2c1[nH]c(=O)c1ccccc12 | ? | -32% | 16µM* | -13% | 2%
Cc1ccc(OCCN2CCC2(C)C(=O)NCc2ccc(C(F)(F)F)cc2)cc1 (stereo unspecified) | / | -39% | / | 13µM* | 7%
CC(C)COc1cccc(C(=O)N2CCN(C(=O)c3ccco3)CC2)c1 | 4% | -3% | -9% | 2% | 1%
COc1cccc(CNC(=O)Cn2nc(C)c3c(C)n(-c4ccc(C)cc4)nc3c2=O)c1OC | 4% | -2% | -12% | -1% | 0%
CCN(CC)CCN1CCN(c2cncc(-c3cccc(N)c3)n2)CC1 | / | 3% | / | -6% | 0%
Fc1cccc(/C=N/Nc2ccccn2)c1 | 1% | -13% | ? | 0% | 7.1µM*
Cc1ccc(-n2[nH]c(C)c(/C=N/Nc3ccc([N+](=O)[O-])cc3[N+](=O)[O-])c2=O)cc1C | 16µM* | -52% | ? | ? | 6%
CC(C)CCN(C(=O)CCSc1ccc(F)cc1)c1c(N)n(Cc2ccccc2)c(=O)[nH]c1=O | 0% | -13% | -14% | -3% | 0%
Nc1nonc1C(=O)NCCNc1ncccc1[N+](=O)[O-] | ? | 0% | 18µM* | 4% | 2%
c1ccc(CNCCC(Cc2ccccc2)c2ccco2)cc1 (stereo unspecified) | -1% | 1% | 1% | 20µM* | 8%
Cc1cccc(CSC2=CS(=O)(=O)c3ccccc3N2)c1 | 0% | -1% | ? | -10% | 0%
SMILES | A549 tox | HepG2 viability | Nrf2 block | TGFb SMAD3 inh | Nrf2 activator
CCS(=O)(=O)c1nc(S(=O)(=O)c2ccc(Cl)cc2)c(N2CCC3(CC2)OCCO3)s1 | 2% | -9% | 6% | 0% | 11µM*
CC(C)(C)c1ccccc1OCCOCCNCc1ccccc1 | 18% | -65% | -2% | 25µM* | 3%
CCCCCCN1C[C@H](n2cc(-c3ccc(F)cc3)nn2)[C@@H](O)C[C@@H]1c1ccc(C)cc1 | / | 11µM* | / | ? | -6%
COc1ccc(/C=N/NC(=O)c2nnn(-c3nonc3N)c2CN(C)C2CCCCC2)cc1 | 0% | -3% | -22% | 0% | 0%
COc1ccc(-c2nc3c(c(=O)[nH]c(=O)n3Cc3ccccc3)n2C)cc1 | 17% | 4% | 14% | -29% | 0%
COC(=O)C1=C(C)N(c2cc(Cl)cc(Cl)c2)C(=O)C1 | -15% | -17% | 9.2µM* | -19% | ?
C[C@H](CO)N1C[C@H](C)[C@@H](CN(C)S(=O)(=O)c2cccs2)Oc2ccc(NC(=O)Nc3ccc4c(c3)OCO4)cc2C1=O | 3% | -2% | -27% | -45% | 0%
COc1ccc(S(=O)(=O)N(Cc2ccccc2)c2ccccc2C(=O)N2CCOCC2)cc1 | -17% | 1% | 20% | -2% | 0%
COc1ccc(-c2sc3ccc(N4CCOCC4)cc3c2C#CC(C)(C)O)cc1 | -5% | -24% | 7% | 3% | 4%
Cc1cccc(-n2c(Cc3ccccc3)nnc2SCc2nc(-c3cccs3)no2)c1 | ? | -52% | ? | 13µM* | 4%
O=C(NCCN1CCC(n2c(=O)[nH]c3ccccc32)CC1)C(c1ccccc1)c1ccccc1 | / | / | / | / | 6%
O=C(Nc1ccccc1N1CCOCC1)c1ccccc1NS(=O)(=O)c1ccc(F)cc1 | 3% | -4% | 4% | 0% | 0%
COC(=O)[C@@]1(Sc2ccc(OC)cc2)CC(=O)N[C@@H]1c1ccccc1 | / | / | / | / | 3%
COc1ccc(C(CCNCc2ccc(OC(C)C)cc2)C(C)C)cc1 (stereo unspecified) | -11% | 22µM* | -3% | ? | 8%
N#Cc1ccccc1NC(=S)NC(=O)c1cccs1 | 2% | -23% | 1% | -5% | 16µM*
Cn1c(CN2CCCCC2)nc2cc(NC(=O)c3cccc(Br)c3)ccc21 | -16% | -32% | 1.3µM* | -17% | -1%
CCn1c(=O)c2cc(C(=O)NCc3cc(OC)ccc3OC)sc2c2ccccc21 | 8% | -28% | -13% | 2.5µM* | 0%
CCN1CCCC1CNC(=O)c1ccc2c(c1)NC(=O)/C(=C\c1ccccc1Cl)S2 (stereo unspecified) | / | -96% | / | ? | -1%
COc1ccc(CNC(=S)NCc2ccc(F)cc2)cc1OC | 1% | -1% | ? | 0% | 1%
Cn1cc(C(N)=O)c2ccccc21 | 1% | -4% | 1% | 5% | -1%

Screening results as filed in PubChem.
